DT40 TDP1 CPT: growth inhibition of DT40 Tdp1-/-;hTDP1 cells with camptothecin (screen for TDP1 inhibitors) | chicken DT40 Tdp1-/-;hTDP1 cells + 20 nM CPT, ATP luminescence, 48 h | Potency, µM (doses to about 46.2 µM), for inactives: at the top dose activity change, negative = growth inhibition, usual class: inhibitors | 12% of 420,000 active | AID 686979; further: potency means the concentration at half of the fitted maximal effect; nearly all actives have a fitted effect of over 55% in size
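Chicken DT40 Tdp1-/- cells complemented with human TDP1, 400 cells/well, exposed to compounds plus 20 nM camptothecin for at least 48 h at 37 C; viability read as ATP content by CellTiter-Glo luminescence.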
IL1B secr inh: blocks inflammasome-driven IL-1 beta release. THP-1 LPS/ATP IL-1B secretion, AlphaLISA, 16 h; hits give low values. activity change, % at 57.5 µM. 4.7% of 360,000 active; in the data active means activity change below about -50%; inconclusive means mostly about -30% to -49%
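THP-1 cells pretreated 1 hr with compounds (up to 57.5 uM final), then stimulated with LPS (250 ng/mL final) plus ATP (1.25 mM final); secreted IL-1B measured by AlphaLISA after 16 hr, decreased signal indicating inhibition.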
HT1080 IDH1KD tx: HT-1080 IDH1 knockdown cell toxicity (counter line). HT-1080 IDH1 knockdown viability, ATP luminescence, 48 h. Potency, µM (top dose mostly 46.1 µM), for the others: at the top dose activity, negative = toxicity, actives largely listed as cytotoxic. 2% of 360,000 active. AID 686971;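 further: potency means the concentration at half of the fitted maximal effect; 0% = DMSO wells and -100% = cell-free medium wells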
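In this qHTS, HT-1080 cells depleted of IDH1 are exposed for 48 h at 37 °C to compound titrations. Toxicity is scored from CellTiter-Glo luminescence, with DMSO as full viability and medium alone as none.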
TDP1 cell noCPT: qHTS for Inhibitors of human tyrosyl-DNA phosphodiesterase 1 (TDP1): qHTS in cells in absence of CPT; DT40 Tdp1-/- hTDP1 cells, no CPT, ATP luminescence, 48 h; Potency, µM (highest dose often 46.2 µM), for the others: top-dose activity change, negative = growth inhibition, usual class: inhibitors; 15% of 420,000 active; AID 686978, 2013; further: potency means the concentration at half of the fitted maximal effect; nearly all actives have a fitted effect of over 55% in size
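Chicken DT40 Tdp1-/- cells complemented with human TDP1, screened without camptothecin (DMSO vehicle only), 400 cells/well. Compounds pin-transferred, cells incubated at 37 °C for at least 48 hr. Growth read as ATP-dependent luminescence (CellTiter-Glo, 30 min at RT).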
HT1080-NT tox: kills 2HG-producing HT-1080-NT fibrosarcoma cells; 1.6% of 360,000 active; HT-1080-NT fibrosarcoma viability, CellTiter-Glo ATP luminescence, 48 h; Potency, µM (titrated, usually from 46.1 µM), for the others: top-dose activity, negative = less viability, actives largely listed as cytotoxic;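 further: NT is the 2HG producing partner of a matched IDH1 knockdown line; potency means the concentration at half of the fitted maximal effect; 0% = DMSO-treated cells and -100% = media-only wells without cells; nearly all actives have a fitted effect of over 55% in size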
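Read-out is CellTiter-Glo luminescence after 10 minutes at room temperature, following 48 hours' compound treatment of HT-1080-NT cells (750 cells/well, RPMI, 5% FBS, 37 degrees C).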
Active calls of the source: *; ? = inconclusive; nt = no result shown; ! = not active in a repeat; [ ] = remark or other dose. A selection: hits, their analogues and other compounds. The true share with any hit is near 19%. Unless noted, the call rests on the fitted dose curve; in most records, active means well fitted curve in the direction sought with a large enough effect; inconclusive means small, poorly fitted or top-dose-only effect, or another doubt; inactive means no such curve, though single readings can be large; an effect the other way counts as inactive or inconclusive. Unless noted, on the % scale 0 is the no-effect control and ±100 the full control effect.

SMILES	DT40 TDP1 CPT	IL1B secr inh	HT1080 IDH1KD tx	TDP1 cell noCPT	HT1080-NT tox
Cc1cccc(-c2nc3ccccc3n3c(-c4ccccc4)c4c(=O)n(C)c(=O)n(C)c4c23)c1	-6%	nt	nt	2%	nt
CCC(Sc1nc2n[nH]c(C)c2c(=N)n1-c1ccc(C)c(Cl)c1)C(=O)N1CCOCC1 (stereo unspecified)	?	-9	-11%	?	-15%
CCOP(=O)(c1ccccc1)C(O)c1ccc(Br)cc1 (stereo unspecified)	-8%	-2	17%	-11%	9%
Cc1ccn(C(=O)c2ccc(NC(=O)CC(C)C)cc2)n1	?	8	-11%	3%	-1%
CCOC(=O)c1sc2nc(N3CCOCC3)c3c(c2c1N)CC(C(C)C)OC3 (stereo unspecified)	8.2µM*	-6	11%	-13%	7%
NC(=O)c1nc(Nc2ccccc2)sc1NC(=O)c1ccccc1Br	?	nt	nt	21µM*	nt
CCOC(=O)C(=NC(C)CC)NNc1ccc(Br)cc1 (stereo unspecified)	?	16	?	?	16µM*
CC(C)(C)OC(=O)NCc1ccc(NC(=O)c2nc[nH]c2C(=O)NCCCCCCNC(=O)c2[nH]cnc2C(=O)Nc2ccc(CNC(=O)OC(C)(C)C)cc2)cc1	5.8µM*	76	-2%	5.8µM*	0%
Clc1ccccc1CNCC1CCC(CNCc2ccccc2Cl)CC1 (stereo unspecified)	3µM*	nt	nt	3µM*	nt
CC1=C(C(=O)OCCOc2ccccc2)C(c2coc3ccccc3c2=O)C2=C(CCCC2=O)N1 (stereo unspecified)	-13%	18	6%	?	2%
Cc1ccc(S(=O)(=O)Nc2ccc(C(=O)N3CCCC3)cc2)c(C)c1NS(C)(=O)=O	12%	-10	-2%	15%	9%
CCOCCCN1C(=O)CN(C2CCCCCC2)C(=O)C1c1ccc(OC)cc1 (stereo unspecified)	7.9µM*	5	-11%	?	9%
COc1ccc(Nc2c3c(nc4nncn24)CCC3)cc1Cl	18µM*	nt	nt	21µM*	nt
Cc1ccc(NC(=O)c2ccc(Cl)c(N3C(=O)C=CC3=O)c2)cc1	1.2µM*	-56*	?	2.1µM*	?
C/C(CCC(C)C)=N\Nc1cc(C)c2ccccc2n1	10µM*	11	-1%	7.3µM*	-9%
Cc1ccc(C)c(S(=O)(=O)N2CCN(C(=O)c3ccc(OCc4c(C)noc4C)cc3)CC2)c1	?	-6	-9%	?	-3%
Cc1oc(=O)c(NC(=O)c2ccccc2)cc1C(N)=O	24%	19	-4%	-2%	-18%
COc1ccc2[nH]cc(CCNc3ncncc3-c3ccccc3C(F)(F)F)c2c1	16µM*	nt	nt	?	nt
COc1cc2c(cc1OC)C(c1c(Cl)cccc1Cl)=NCC2	0.26µM*	9	?	0.23µM*	-29%
O=C(CSc1ncnc2c1cnn2CCc1ccccc1)Nc1cccc(C(F)(F)F)c1	?	-13	?	23µM*	?
Cc1ccc(-c2nn(-c3ccccc3)cc2/C=C/C(=O)OCC(=O)NC2CC2)o1	21µM*	-3	-15%	?	1%
CNC(=O)C1CCN(S(=O)(=O)c2c(C)noc2/C=C/c2ccc(C)cc2)CC1	?	2	3%	?	-2%
O=C(Nc1cccc(Cl)c1)Nc1ccnc(-c2cccnc2)n1	?	48	-9%	21µM*	-17%
Cc1ccc2oc(=O)c3cnn(CC(=O)Nc4cccc(C(F)(F)F)c4)c3c2c1	3%	nt	nt	-8%	nt
Cc1cc(C)n(CCN(C)C(=O)C2CCC(=O)N(CCN3CCOCC3)C2)n1 (stereo unspecified)	1%	7	6%	-6%	4%
SMILES	DT40 TDP1 CPT	IL1B secr inh	HT1080 IDH1KD tx	TDP1 cell noCPT	HT1080-NT tox
CC(Sc1nnc(-c2ccncc2)n1C)C(=O)Nc1nccs1 (stereo unspecified)	0%	-3	14%	2%	11%
CC(C)(C)OC(=O)N1CCC(NC(=O)c2ncn(Cc3ccccc3)c2C(=O)NC2CCN(C(=O)OC(C)(C)C)CC2)CC1	23µM*	-18	-4%	?	-1%
O=S(=O)(Nc1ccc(-c2ccc(N3CCCCCC3)nn2)cc1)c1cccc(C(F)(F)F)c1	15µM*	nt	nt	?	nt
O=C(NCc1ccc2c(c1)OCO2)C1CCCN(S(=O)(=O)c2cccnc2)C1 (stereo unspecified)	-4%	-12	-3%	-6%	-3%
CC(=O)Nc1ccc(/C=C2\C=C(C(O)c3ccc(NC(C)=O)cc3)c3ccccc32)cc1 (stereo unspecified)	20µM*	nt	nt	10µM*	nt
CCCC1=Nc2cc(C(=O)N3CCCC3)ccc2Sc2ccc(C)cc21	?	12	?	?	-14%
N=c1c2c(-c3ccccc3)c(-c3ccccc3)n(Cc3ccco3)c2ncn1CCO	7.3µM*	?	18µM*	6.5µM*	18µM*
Cn1c(=O)c2c(-c3ccccc3Cl)n(-c3cc(Cl)ccc3O)cc2n(C)c1=O	21µM*	nt	nt	?	nt
COc1ccc(Cc2c(-c3ccc(Cl)cc3)nc3cc(C)c(Br)c(C)n23)c(C)c1	?	71	-16%	?	-22%
Cc1ccc2nc(-c3ccc(C)c(NC(=O)COc4ccc(Br)cc4)c3)oc2c1	?	nt	nt	-12%	nt
O=C(COc1ccccc1[N+](=O)[O-])N(Cc1cccc(Br)c1)C1CCS(=O)(=O)C1 (stereo unspecified)	?	12	-21%	?	-8%
COc1cc(/C=C/c2nc(C#N)c(N3CCN(C)CC3)o2)cc(OC)c1OC	8.2µM*	nt	nt	8.2µM*	nt
Cc1ccc(Nc2nnc(-c3ccc(C)c(S(=O)(=O)N4CCOCC4)c3)c3ccccc23)c(C)c1	?	nt	nt	16µM*	nt
Cc1ccccc1Cn1c(CN2CCc3ccccc3C2)nc2c1c(=O)n(C)c(=O)n2C	?	-59*	?	21µM*	?
COc1cc(/C=N/NC(=O)COc2ccc(C)cc2)ccc1OC(=O)c1cccs1	?	-24	5%	26µM*	8%
CCCOc1ccc(C(=O)Nc2cc3c(cc2N2CCOCC2)n(C)c(=O)n3C)cc1	-9%	nt	nt	3%	nt
Cn1nc(-c2ccc(Cl)cc2)cc1NC(=O)Nc1ccccc1	-24%	-26	-25%	?	-23%
Cc1ccc(NC(=O)CN(c2ccc(Cl)cc2)S(=O)(=O)c2cc([N+](=O)[O-])ccc2Cl)c(C)c1	?	-79*	-23%	15µM*	?

Compound activity: PubChem, National Center for Advancing Translational Sciences (NCATS)
